Test results from PubChem BioAssay (NCI).
This is part of a sample that, as a whole, favours compounds with a hit. Of some 83,000 tested, about 20% had one in any assay.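 A percent growth of 40 corresponds to 60% growth inhibition; 0 means no net growth; -100 means all cells died. Active threshold: below 10.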 A number with no mark means an inactive call. Activity calls are given as the source filed them.

Tests used:
Assay in all cases: NCI-60 one-dose screen, 48 h (100 = growth as untreated, 0 = no growth, -100 = all killed)
Conditions in all cases: 10 µM
SR leukemia = test system: SR leukemia
RPMI-8226 leukemia = test system: RPMI-8226 leukemia
OVCAR-8 ovarian = test system: OVCAR-8 ovarian
OVCAR-5 ovarian = test system: OVCAR-5 ovarian
OVCAR-4 ovarian = test system: OVCAR-4 ovarian
SK-OV-3 ovarian = test system: SK-OV-3 ovarian
IGROV1 ovarian = test system: IGROV1 ovarian
OVCAR-3 ovarian = test system: OVCAR-3 ovarian
HS 578T breast = test system: HS 578T breast
NCI/ADR-RES ovarian = test system: NCI/ADR-RES ovarian
T-47D breast = test system: T-47D breast
BT-549 breast = test system: BT-549 breast
MDA-MB-435 melanoma = test system: MDA-MB-435 melanoma
SW-620 colon = test system: SW-620 colon
MCF7 breast = test system: MCF7 breast
HCT-116 colon = test system: HCT-116 colon
HCC-2998 colon = test system: HCC-2998 colon
KM12 colon = test system: KM12 colon
MDA-MB-468 breast = test system: MDA-MB-468 breast

| SMILES | growth (SR leukemia) | growth (RPMI-8226 leukemia) | growth (OVCAR-8 ovarian) | growth (OVCAR-5 ovarian) | growth (OVCAR-4 ovarian) | growth (SK-OV-3 ovarian) [%] | growth (IGROV1 ovarian) | growth (OVCAR-3 ovarian) | growth (HS 578T breast) | growth (NCI/ADR-RES ovarian) | growth (T-47D breast) | growth (BT-549 breast) | growth (MDA-MB-435 melanoma) | growth (SW-620 colon) | growth (MCF7 breast) | growth (HCT-116 colon) | growth (HCC-2998 colon) | growth (KM12 colon) | growth (MDA-MB-468 breast) |
| --- | --- | --- | --- | --- | --- | --- | --- | --- | --- | --- | --- | --- | --- | --- | --- | --- | --- | --- | --- |
| Cc1cc(=O)oc2cc(OCCCCOc3ccc(/C=C/C(=O)Nc4ccc(F)c(Cl)c4)cc3)ccc12 | 89% | 92.6% | 85.2% | 101% | 37.9% | 122 | 109% | 97.2% | 111% | 88.7% | 67.1% | 93.2% | 92.7% | 96.9% | 77.8% | 87.6% | 123% | 91.3% | 120% |
| O=c1c2ccccc2nc(COc2ccccc2)n1/N=C/c1ccc(N2CCOCC2)cc1 | 95.1% | 88.8% | 33.1% | 93.3% | 40.4% | 64.5 | 56.9% | 85.2% | 41.2% | 58.1% | 92.9% | 76.8% | 99.3% | 97.6% | 77.6% | 52.5% | 99.2% | 90.7% | 117% |
| OCc1[nH]nc2cc(Nc3ncc4ccc(Br)c(OC5CCC(O)CC5)c4n3)ccc12 (configuration not stated) | 3.06% (active) | 3.2% (active) | 8.63% (active) | -17.9% (active) | 4.77% (active) | 13.7 | -12.4% (active) | 2.95% (active) | -28.5% (active) | -3.04% (active) | 2.7% (active) | -42.5% (active) | -15.7% (active) | -18.6% (active) | -74.7% (active) | 6.59% (active) | -49% (active) | 2.85% (active) | -87.8% (active) |
| COc1ccc2c(c1)N=C(C(=O)O)/C2=C/c1sc(Nc2ccc(O)cc2)nc1O | 24.9% | 65.7% | 80.8% | 109% | 74.7% | 86.1 | 74.6% | 72.9% | 50.9% | 93.3% | 45.4% | 55.4% | 8.85% (active) | 74.7% | 27.9% | 64.7% | 74.7% | 57.9% | 12.3% |
| CN1CCc2c(sc3ncnc(N/N=C/c4cn(-c5ccccc5)nc4-c4ccc(Cl)cc4)c23)C1 | 8.8% (active) | 23.7% | -26.1% (active) | 27% | -9.33% (active) | 64 | 1.89% (active) | -17.2% (active) | 46.6% | -35.3% (active) | 35.9% | 41.1% | 41.9% | 10.8% | -31.6% (active) | 2.65% (active) | 5.24% (active) | 21.6% | -55.4% (active) |
| COc1ccc(-c2cc(-c3cc(C(=O)c4ccccc4)n4ccc(C)cc34)nc(N)c2C#N)cc1 | 86.7% | 78.9% | 20.2% | 90% | 24.2% | 94.4 | 79.1% | 60.5% | 8.95% (active) | 43.6% | 65.1% | 22.4% | 78.5% | 78.9% | 53.3% | 58.1% | 80.9% | 85.4% | 48.6% |
| NS(=O)(=O)c1ccc(N=Nc2c(O)n(CC(=O)Nc3ccccc3Br)c3ccccc23)cc1 | 41.3% | 37.3% | 18.6% | 70.2% | 69.4% | 41.5 | 26.4% | 45.7% | 45.7% | 43.6% | 38.1% | 0.165% (active) | 50.6% | 44.4% | 10.7% | 21.4% | 39.5% | 36.7% | 35.8% |
| O=C1Nc2ccc(Cl)cc2/C1=C/c1ccc(OCc2ccccn2)cc1 | 54.9% | 73.9% | 45.9% | 88.2% | -1.81% (active) | 89.2 | 54.6% | 57.3% | 14.8% | 14.1% | 69% | 78.8% | 76.9% | 47.5% | 28.9% | 28.5% | 105% | 78.8% | 50.4% |
